Hits are enriched below; roughly 2.4% of the tested compounds scored in any of these assays.
D2 ag-1: D2 dopamine receptor (human) agonism | AID 485358 | activation, % at 2 µM | P14416 | HEK293 T-REx D2 cells, calcium flux agonist mode | 340,000 compounds, 0.53% hits;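 active = activation over 3 SD above normal in the single-dose calcium agonist read, cut at about 30% in these data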; note: 0% is about no effect
Target sequence (P14416 whole entry, looked up): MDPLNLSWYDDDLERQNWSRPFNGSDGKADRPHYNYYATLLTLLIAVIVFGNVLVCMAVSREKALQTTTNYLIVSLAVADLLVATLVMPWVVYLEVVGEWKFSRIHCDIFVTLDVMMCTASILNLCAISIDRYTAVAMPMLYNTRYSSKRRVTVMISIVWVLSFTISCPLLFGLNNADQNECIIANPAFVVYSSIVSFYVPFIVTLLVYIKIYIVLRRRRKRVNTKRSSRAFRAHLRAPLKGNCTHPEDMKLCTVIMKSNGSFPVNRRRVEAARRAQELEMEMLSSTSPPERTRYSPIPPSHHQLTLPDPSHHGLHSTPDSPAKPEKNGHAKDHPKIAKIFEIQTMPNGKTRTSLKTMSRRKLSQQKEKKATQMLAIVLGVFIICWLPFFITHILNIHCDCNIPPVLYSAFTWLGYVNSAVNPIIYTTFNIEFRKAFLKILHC
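Agonism is scored from calcium flux in a force-coupled, inducible HEK293 cell line expressing D2, read kinetically for 180 s after compound addition against dopamine controls.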
D2 PAM-1: D2 dopamine receptor (human) potentiation; 340,000 compounds, 0.34% hits; HEK293 T-REx D2, calcium flux, EC20 dopamine potentiation; potentiation, % at 10 µM; P14416;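 active = potentiation over 3 SD above the plate norm, cut at about 30% in these data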; note: 0% is about no effect
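Tetracycline-induced HEK293 T-REx cells force-coupled to calcium signalling expressed D2; compounds were pin-added after a 10 s baseline, read kinetically 180 s, then an EC20 dopamine challenge followed with a further 180 s calcium read.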
D2 PAM-2: human D2 receptor positive allosteric modulation; 360,000 compounds, 0.23% hits; DiscoveRx D2 beta-arrestin cells, luminescence, 90 min; 100% = 57 uM dopamine signal; potentiation, % (test concentration not listed); P14416; AID 624464; in the data active = potentiation above about 50%; inconclusive = mostly about 30% to 49%
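D2 cells co-treated with compound plus 50 nM dopamine (EC20) for 90 min at 37 deg C to detect potentiation. Beta-arrestin recruitment was read as enzyme-fragment luminescence after 1 h at ambient temperature. Full response was set by 57 uM dopamine.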
D2 ag-2: agonists of human D2 dopamine receptor (beta-arrestin). 360,000 compounds, 0.084% hits. activation, % (test concentration not listed). DiscoveRx PathHunter D2 beta-arrestin, luminescence, 90 min; 100% = 57 uM dopamine signal. P14416. AID 624465; in the data active = activation above about 40%; inconclusive = between about 15% and that limit
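DiscoveRx PathHunter D2 beta-arrestin cells (2,100/well) attached overnight, then compound-stimulated 90 min at 37 C in HBSS/10 mM HEPES/0.1% Tween-20 buffer; beta-galactosidase complementation read by luminescence after 1 h at ambient temperature. Dopamine 57 uM final (EC100) as control.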
D2 antagonist: D2 dopamine receptor (human) antagonism | P14416 | HEK293 TREx D2 cells, calcium flux, dopamine EC80 | inhibition, % at 10 µM | 340,000 compounds, 2% hits | AID 485344; in the data active = inhibition above about 30%; inactive = below that, where a call was filed; note: 0% is about no effect
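Read-out: kinetic calcium fluorescence (1 cycle/s) in inducible HEK293 T-REx D2 cells after an EC80 dopamine addition that followed 180 s compound preincubation. Loss of the dopamine response indicates antagonism.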
* marks the source's active call; other numbers are inactive results; ? = inconclusive; nt = no result shown; ! = not confirmed by another sample.

SMILES	D2 ag-1	D2 PAM-1	D2 PAM-2	D2 ag-2	D2 antagonist
Cc1ccc(S(=O)(=O)CCSc2nc(C)cc(C)c2C#N)cc1	0	33*	-11	0	9
COc1ccc(Oc2c(OC)cc(NCc3ccc(CN)cc3)c3ncccc23)cc1	nt	nt	-7	4	nt
OC1CCN(C(=S)NCCc2ccccc2)CC1	0	0	-4	0	2
CC(C)NC(=O)CN(Cc1ccc2c(c1)OCO2)C(=O)CCC(=O)Nc1ccccn1	0	9	1	-1	43*
CC1CCCN(CCOCCOc2ccc(Br)cc2Cl)C1 (configuration not stated)	1	-27	-42	0	52*
CC1CCN(S(=O)(=O)c2ccc3c(c2)oc(=O)n3CC(=O)NCc2ccc(F)cc2)CC1	24	-5	nt	nt	nt
CCc1nnc(SCC(=O)N(CC)c2ccccc2)c2cc3oc(C)cc3n12	0	2	nt	nt	nt
O=C(CN1CCOCC1)Nc1scc2c1c(=O)oc1ccccc12	0	-7	-2	-1	36*
Cc1ccc(NC(=O)C2CCN(c3ncnc4c3nc3n4CCCCC3)CC2)cc1Cl	0	-6	-6	0	-14
CCOC(=O)c1cc(-c2ccc(C)o2)n[nH]1	-1	-15	-10	0	30*
C/C(=N/Nc1ccc(C(=O)O)cc1)c1ccc(O)c(O)c1O	0	0	85*	?	-6
C=CCC1c2cccc(C(=O)O)c2C(=O)N1c1cccc(C)c1 (configuration not stated)	0	9	4	1	32*
N#Cc1cccc(NC(=O)c2cc(C3CCCCN3C(=O)c3ccc4c(c3)CCO4)on2)c1 (configuration not stated)	nt	nt	4	-3	nt
COCCn1c(SCc2nc3sc(C(=O)OC)c(C)c3c(=O)[nH]2)nc2ccccc21	1	-5	-19	-2	31*
N#Cc1cccc(NC(=O)c2cc(C3CCCCN3S(=O)(=O)c3ccccc3)on2)c1 (configuration not stated)	nt	nt	0	2	nt
O=C1CCCc2ccccc2N1	1	46*	1	8	-6
CSC1=NSC2=NC(=O)/C(=C\c3coc4ccccc4c3=O)C(=N)N12	110*	-8	7	3	30
COc1ccc(Oc2ncnc3sccc23)cc1	0	7	2	-2	9
COc1ccc(-c2nn(C)c3sc(C(=O)N4CCN(c5cccc(C)c5C)CC4)cc23)cc1OC	0	-6	nt	nt	nt
CC1(C)Nc2ccc(O)cc2-c2c1ssc2=S	0	16	28	3	36*
COc1cc2c(cc1OC)C(=O)C(Br)CC2 (configuration not stated)	nt	nt	-6	46*	nt
O=[N+]([O-])c1cc(-c2n[nH]c(-c3ccccc3)n2)cc([N+](=O)[O-])c1	0	13	53*	6	-9
Oc1c(C(c2ccccc2F)N2CCOCC2)sc2nc(-c3ccco3)nn12 (configuration not stated)	1	-1	nt	nt	nt
CCN1CCN(C(=O)c2oc(=O)c3ccccc3c2-c2ccc(C)cc2)CC1	-1	-24	-11	-4	59*
CC(C)N(Cc1ccccc1)C(=O)COC(=O)C1CCN(c2ccc(C(F)(F)F)cn2)CC1	1	-11	-6	-5	3
SMILES	D2 ag-1	D2 PAM-1	D2 PAM-2	D2 ag-2	D2 antagonist
Cc1ccc(NC(=O)CN2C(=O)c3ccccc3Sc3ncccc32)c(C)c1	0	5	nt	nt	nt
O=C(NC(=S)Nc1ccc(CN2CCOCC2)cc1)c1ccc([N+](=O)[O-])cc1Cl	6	0	-16	1	16
Cn1cc(S(=O)(=O)CC(=O)Nc2ccc(Br)cc2)c2ccccc21	-1	-13	-10	-2	39*
CCn1cc(C(=O)NCCCN(C)c2ccccc2)c(=O)c2cc(S(=O)(=O)N(C)C)ccc21	43*	54*	-1	-2	29
COc1ccc(-c2noc(-c3ccccc3C(=O)NCc3ccco3)n2)cc1OC	0	32*	-13	-2	-5
Oc1ccc(Cl)cc1C1=Nc2ccccc2N=C(c2cccc(Br)c2)C1	-2	11	nt	nt	nt
O=C(C1CCN(S(=O)(=O)c2ccccc2)CC1)N1CCN(c2ccccc2F)CC1	-1	10	-3	-2	32*
CCc1c(C(C)S(=O)(=O)c2ccccc2)[nH]c(=O)n1CC (configuration not stated)	0	-17	0	-3	35*
CC1(C)CC(=O)c2sc(NS(=O)(=O)c3ccc([N+](=O)[O-])cc3)nc2C1	0	-5	54*	-1	4
COc1ccccc1Cc1c(C(C)(C)C)nc2c3ccccc3ccn12	nt	nt	-18	-10	nt
COc1ccc(C2OC[C@H]3O[C@H](O)[C@H](NC(C)=O)[C@@H](O)[C@@H]3O2)cc1 (some centres not stated)	2	1	8	7	53*
COc1ccc(/C=N/NC(=O)c2ccncc2)c(OC)c1	-1	6	-2	-3	-9
Cc1ccc(-n2c(=O)c3ccc(C(=O)NCc4ccccc4Cl)cc3n(CC(=O)Nc3ccc(C)cc3C)c2=O)cc1	0	-3	nt	nt	nt
Cc1ccc(S(=O)(=O)Cc2ccc(C(=O)NCCc3ccc(Cl)cc3)o2)cc1	0	-11	nt	nt	nt
CCC(=O)c1ccc(OCC(=O)NCCC2=CCCCC2)c(OC)c1	-1	-1	-4	-1	-4
CC(=O)c1ccc(N2CCN(CC(O)COC(c3ccccc3)c3ccccc3)CC2)cc1 (configuration not stated)	-1	37*	-12	-1	-17
Cc1c(C(=O)NCc2ccccc2)c(-c2ccccc2)nn1-c1ccccc1	1	1	-2	1	36*
CCOC(=O)/C(=C/C=C1\Sc2ccccc2N1CC)C(C)=O	35*	1	-2	-4	1
N#Cc1c[nH]n2c(NC3CCCCC3)c(-c3ccccc3F)nc12	1	-19	nt	nt	nt
CC(C)N1CCc2c(sc(N)c2C#N)C1	2	-10	-8	1	-12
CC1CCCN(CCOCCOc2ccc(Cl)cc2Br)C1 (configuration not stated)	1	-23	-6	-4	83*
COCCNCCCCOc1ccccc1-c1ccccc1	1	-34	-36	-5	92*
O=C(Nc1ccccc1C(=O)O)c1cccc(NC(=O)c2ccco2)c1	nt	nt	22	9	nt
CCn1c(CNc2ccc(Cl)cc2)nnc1SCCN1CCCCC1	0	-27	-53	-3	50*
O=S(=O)(c1ccc(Cl)cc1)c1nnn2c1nc(NCc1ccccc1)c1sccc12	0	-3	nt	nt	nt
CCc1ccc(NC(=O)CSc2ncc(S(=O)(=O)c3cc(C)ccc3C)c(=O)[nH]2)cc1	0	16	nt	nt	nt
O=[N+]([O-])c1ccc(N2CCN(Cc3ccc([N+](=O)[O-])o3)CC2)cc1	1	-8	6	11	19
O=C(COCc1cc(-c2ccc3c(c2)OCO3)on1)N1CCCCC1	-1	4	-8	0	78*

Screening results (PubChem BioAssay)
